MARV entry inh = inhibitors of Marburg virus binding or cell entry. Marburg virus pseudotyped entry inhibition, cell reporter. Potency, µM (series often up to 37.8 µM), usual class: inhibitors. 300,000 compounds, 1.8% hits; calls by dose curve; tested in HEK293 cells
HCMV inh = blocks human cytomegalovirus replication; HFF cells, HCMV-luciferase reporter, 72 h; active compounds read low; activity change, negative = inhibition, % at 57.5 µM; 410,000 compounds, 4.5% hits; AID 1259415; in the data active = activity change below about -60%; inconclusive = no clear call, values can overlap the other calls; inactive = above about -39%
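Screen run at 2 compound doses on HFFs infected with reporter HCMV, MOI 1 PFU/cell. Luciferase activity from cell lysates at 72 h post infection gave inhibition relative to buffer-only and Salinomycin wells.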
FMDV antiviral = antivirals against foot and mouth disease virus; Potency, µM (top dose mostly 57.9 µM), actives largely listed as inhibitors; FMDV antiviral cell-based qHTS; AID 1159524; 410,000 compounds, 1.2% hits; calls by dose curve; tested in HEK293T cells; also: read-out not given here; nearly all actives have a fitted effect of over 45% in size
Lassa entry inh = blocks Lassa virus binding to or entry into cells; 300,000 compounds, 1.2% hits; Lassa virus pseudotype entry inhibition, cell reporter; Potency, µM (doses to about 37.9 µM), hits mostly inhibitors; calls by dose curve; tested in HEK293 cells; also: nearly all actives have a fitted effect of over 50% in size
HCV inh = inhibitors of hepatitis C virus infection. Huh7.5.1 HCVcc-Cre infection, luciferase reporter, 44 h. Potency, µM (doses to about 41.8 µM), usual class: inhibitors. 340,000 compounds, 3.4% hits; active = well fitted inhibition curve with a large enough effect; inconclusive = small, poorly fitted or top-dose-only effect, or another doubt; inactive = no such curve, though single readings can be large or run the other way
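Cells seeded at 1,000/well and cultured 4 h, then compounds added followed by HCVcc-Cre virus (~0.5 moi). After 44 h further culture, luciferase substrate was added, plates held 15 min at room temperature, and luminescence read for 15 sec.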
SARS PLpro yeast = inhibitors of SARS-CoV papain-like protease in yeast; S. cerevisiae expressing SARS-CoV PLpro, growth rescue; Potency, µM (series often up to 32.9 µM), actives largely listed as activators; 330,000 compounds, 0.19% hits; calls by dose curve; also: nearly all actives have a fitted effect of over 55% in size
Of the large screens only hits and unclear results are named; the others gave an inactive call. Compounds with a hit are over-represented: about 8% of the library has one in this group of screens.

S=C(NC1CCCCC1)N1CCn2cccc2C1c1ccncc1 (stereo unspecified)	none
O=C(N/N=C/c1ccncc1)c1cccs1	none (no result: MARV entry inh, HCMV inh, Lassa entry inh)
COc1ccc(OC)c(NC(=O)CCNC(=O)Cn2cnc3ccccc3c2=O)c1	none
O=C1[C@@H]2[C@H]3[C@H](O)[C@H](O)C/C(=N/OC[C@@H](O)COCc4ccco4)[C@@H]3CC[C@H]2C(=O)N1c1ccc(F)cc1F	none (no result: HCMV inh, FMDV antiviral, Lassa entry inh, HCV inh, SARS PLpro yeast)
CCCS(=O)(=O)c1c(S(=O)(=O)CCC)c2c(N)cccn2c1C(=O)c1ccc(OC)cc1	MARV entry inh inconclusive, HCMV inh inconclusive, Lassa entry inh inconclusive, HCV inh 25µM
CCCc1nn2c(=O)cc(COC(=O)c3cccc(NC(=O)CCc4ccccc4)c3)nc2s1	Lassa entry inh inconclusive (no result: MARV entry inh, HCV inh, SARS PLpro yeast)
Cc1cc(NC(=O)c2cccc(S(=O)(=O)N3c4ccccc4CC3C)c2)no1 (stereo unspecified)	HCV inh inconclusive (no result: MARV entry inh, Lassa entry inh)
Cn1c2ccccc2c(=O)c2c(=O)n(C3CCCCCC3)c(C3CCCCC3)nc21	FMDV antiviral 25µM
O=C1c2cccc3cccc(c23)C(=O)N1CC1CCN(CC(O)COCc2ccc3c(c2)OCO3)CC1 (stereo unspecified)	MARV entry inh inconclusive, Lassa entry inh inconclusive, HCV inh 10µM
O=S(CC(O)(c1ccccc1)c1ccccc1)CC(O)(c1ccccc1)c1ccccc1	none (no result: MARV entry inh, Lassa entry inh, HCV inh, SARS PLpro yeast)
Cc1nn(-c2ccccc2)c(C)c1NC(=O)COC(=O)c1ccc(NC(=O)CC#N)cc1	HCMV inh -68, Lassa entry inh inconclusive (no result: SARS PLpro yeast)
CC1(C(=O)Nc2ccc(Cl)c(C(F)(F)F)c2)Cc2c(-c3ccc(C(N)=O)cc3)ccnc2O1 (stereo unspecified)	HCMV inh -62, FMDV antiviral inconclusive (no result: MARV entry inh, Lassa entry inh, HCV inh, SARS PLpro yeast)
Cc1ccc(-n2ncc3c(NC4CCCCC4)ncnc32)cc1C	Lassa entry inh inconclusive (no result: MARV entry inh, HCV inh, SARS PLpro yeast)
O=C(Nc1cc(Cl)ccc1-n1cncn1)c1ccc([N+](=O)[O-])s1	Lassa entry inh inconclusive, HCV inh 7.9µM (no result: HCMV inh)
CC1CN(C(=O)c2ccc(Cl)c(S(=O)(=O)NCc3ccco3)c2)CC(C)O1 (stereo unspecified)	none (no result: MARV entry inh, Lassa entry inh)
COc1ccc(NC(=O)c2c(C)oc3ccc(O)c(CN4CCC(C)CC4)c23)cc1	MARV entry inh 11.2µM, HCMV inh inconclusive, Lassa entry inh inconclusive (no result: HCV inh, SARS PLpro yeast)
O=C(O)CCCCCCCCCCP(=O)(c1ccccc1)c1ccccc1	none
CCCCC(=O)OC1=C(C(=O)c2ccccc2)N(CCC)S(=O)(=O)c2ccccc21	MARV entry inh inconclusive, HCMV inh -86 (no result: HCV inh, SARS PLpro yeast)
Cc1cc(N2CCN(C)CC2)ccc1NC(=O)c1c2c(nc3ccccc13)CCN(Cc1ccccc1)C2	MARV entry inh inconclusive, Lassa entry inh inconclusive, HCV inh 2µM (no result: HCMV inh)
CCOC(=O)c1cnc2ccc(Cl)cc2c1Nc1ccc(N2CCOCC2)cc1	FMDV antiviral 22.4µM, Lassa entry inh inconclusive (no result: HCV inh, SARS PLpro yeast)
CCCCOc1c(Cl)cc(C(=O)N2CCN(CC(=O)N3CCCC3)CC2)cc1OCC	HCV inh 10µM
O=C(CCn1cnc2ccccc2c1=O)Nc1ccc(Cl)c(Cl)c1	HCMV inh -74
O=C1NC[C@@H](CCCCN2C[C@H](Cc3ccc(O)cc3)N(CCc3ccc(O)cc3)C(=O)C2=O)N(Cc2ccccc2)C1=O	none (no result: MARV entry inh, Lassa entry inh, HCV inh, SARS PLpro yeast)
Cc1ccc2c(c1)N(CC(=O)NCCCc1ccccc1)C(=O)c1cccnc1O2	HCMV inh -62, FMDV antiviral inconclusive (no result: MARV entry inh, Lassa entry inh)
O=c1[nH]c(O)c(/C=C2\C=Nc3ccc(Br)cc32)[nH]1	none (no result: MARV entry inh, Lassa entry inh)
Cc1cc(Br)ccc1OCCCCNCCO	MARV entry inh inconclusive, HCV inh 10µM
CC1=C(C(=O)Nc2ccc(C)cc2C)C(c2ccc([N+](=O)[O-])cc2)n2ncc(C(=O)Nc3ccc(F)cc3)c2N1 (stereo unspecified)	none (no result: MARV entry inh, HCV inh, SARS PLpro yeast)
COc1ccc(-c2n[nH]c3c2C(c2ccc(O)cc2)N(c2ccc(Br)cc2)C3=O)cc1 (stereo unspecified)	FMDV antiviral 32µM (no result: HCV inh, SARS PLpro yeast)
COc1ccc(-c2csc(N(CCCN(C)C)C(=O)c3ccccc3F)n2)cc1	HCV inh inconclusive (no result: MARV entry inh, Lassa entry inh)
O=C1C2C3C=CC(C3)C2C(=O)N1c1ccc(Cc2ccncc2)cc1 (stereo unspecified)	MARV entry inh inconclusive, HCMV inh -67
Cc1ccc(OCc2cc(C(=O)N(CCO)Cc3cccs3)no2)cc1C	Lassa entry inh inconclusive
OCCNCCCOc1ccc(Cl)cc1Br	MARV entry inh 21µM
COC(=O)c1cc(NC(=O)CC2SC(=Nc3ccccc3)N(CCc3c[nH]c4ccccc34)C2=O)cc(C(=O)OC)c1 (stereo unspecified)	MARV entry inh inconclusive, Lassa entry inh inconclusive, HCV inh 4.5µM
N#CCCn1c(-c2nonc2NC(=O)c2ccccc2Cl)nc2ccccc21	MARV entry inh inconclusive
Cc1ccc(C(=O)Nc2onc3c2CCCC3)cc1	MARV entry inh inconclusive, HCMV inh -75, FMDV antiviral 8.9µM, Lassa entry inh inconclusive (no result: HCV inh, SARS PLpro yeast)
CN(Cc1ccccc1)C(=O)c1ccc(NC(=O)C2CCCN(C(=O)OC(C)(C)C)C2)cc1 (stereo unspecified)	FMDV antiviral inconclusive, HCV inh 6.31µM (no result: MARV entry inh, Lassa entry inh)
O=C(CN1C(=O)COc2ccc(S(=O)(=O)N3CCOCC3)cc21)NCc1ccc(Cl)cc1	none (no result: MARV entry inh, HCV inh, SARS PLpro yeast)
COC(=O)C1=C(C)NC(C)=C(C(=O)OCCN2CCN(C(c3ccccc3)c3ccccc3)CC2)C1c1cccc([N+](=O)[O-])c1 (stereo unspecified)	HCMV inh -64 (no result: MARV entry inh, FMDV antiviral, Lassa entry inh, HCV inh, SARS PLpro yeast)
COc1ccc(Cn2c(C3CCCCC3)nc3c(c(=O)c4ccccc4n3C)c2=O)cc1	FMDV antiviral inconclusive, HCV inh inconclusive (no result: MARV entry inh, HCMV inh, Lassa entry inh)
COc1ccccc1CNCc1cccc(Oc2ccccc2)c1	MARV entry inh 11µM
O=C1NC[C@@H](CCCCN2C[C@H](Cc3ccccc3)N(CC3CCCCC3)C(=O)C2=O)N(CCc2ccccc2)C1=O	none (no result: MARV entry inh, Lassa entry inh, HCV inh, SARS PLpro yeast)
Cc1ccc(C2CC(c3cccs3)=NN2C(=O)CSc2nc(=O)n3cc(C)ccc3n2)cc1 (stereo unspecified)	HCV inh inconclusive
CCOc1cc(CNC(=O)NC2COc3ccc(OC)cc3C2)cc(OCC)c1OCC (stereo unspecified)	none (no result: MARV entry inh, HCV inh, SARS PLpro yeast)
COc1cc(-c2cc(C)c3cccc(OC)c3n2)cc2c1OCCN(C(=O)CC1NC(=O)c3ccccc31)C2 (stereo unspecified)	none (no result: MARV entry inh, HCMV inh, Lassa entry inh, HCV inh, SARS PLpro yeast)
C=CCNc1cc(N2CCCC2)ccc1[N+](=O)[O-]	HCV inh inconclusive
O=C(c1cccc(S(=O)(=O)NCc2ccccc2)c1)N1CCN(c2ccccc2)CC1	HCV inh inconclusive (no result: MARV entry inh, Lassa entry inh)

Screening data (PubChem)
